BCR signal inh: qHTS Assay to Find Inhibitors of Chronic Active B-Cell Receptor Signaling | ABC-DLBCL IkBa-CBG/CBR reporter, luminescence ratio, 4 h | Potency, µM (titrated, usually from 46.1 µM), for inactives: at the highest dose activity change, negative = inhibition, usual class: inhibitors | hit rate 0.05% among 340,000 | AID 493014, 2011; active = well fitted inhibition curve with a large enough effect in the signal ratio, with a control signal flat, not every such curve was filed as active; inconclusive = small, poorly fitted or top-dose-only effect, or effect the other way, or a change in a side signal; the % refers to the signal ratio;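 also: potency is read from the fitted curve at half-maximal effect; plate controls were basal doxycycline-induced cells for no effect and cells given 10 µM MG132 for full effect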
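Concentration-response series (up to 46 uM) were applied to TMD8 dual-reporter cells for 4 h at 37C with doxycycline. Green/red ratio, after filter-overlap correction, defined %Activity; red signal alone was normalised to basal cells and zero luminescence.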
D1 potentiator: Potentiators of Human D1 Dopamine Receptor: qHTS. HEK293 TREx D1 cells, calcium flux, dopamine EC20 potentiation. potentiation, % at 10 µM. hit rate 0.036% among 360,000; in the data active = potentiation above about 30%; also: 0% is about no effect
DRD3 antagonist: qHTS of D3 Dopamine Receptor Antagonist: qHTS | D3R cells, DiscoveRx beta-arrestin luminescence, antagonist mode; hits give low values | AID 652054, 2013 | max response, negative = inhibition, % | D(3) dopamine receptor (Homo sapiens), P35462 | hit rate 2.5% among 360,000; in the data active = max response below about -50%; inconclusive = no clear call, values can overlap the other calls; also: % is scaled to controls: 0 for no effect and ±100 for the full control effect
Target sequence (P35462 whole entry, looked up): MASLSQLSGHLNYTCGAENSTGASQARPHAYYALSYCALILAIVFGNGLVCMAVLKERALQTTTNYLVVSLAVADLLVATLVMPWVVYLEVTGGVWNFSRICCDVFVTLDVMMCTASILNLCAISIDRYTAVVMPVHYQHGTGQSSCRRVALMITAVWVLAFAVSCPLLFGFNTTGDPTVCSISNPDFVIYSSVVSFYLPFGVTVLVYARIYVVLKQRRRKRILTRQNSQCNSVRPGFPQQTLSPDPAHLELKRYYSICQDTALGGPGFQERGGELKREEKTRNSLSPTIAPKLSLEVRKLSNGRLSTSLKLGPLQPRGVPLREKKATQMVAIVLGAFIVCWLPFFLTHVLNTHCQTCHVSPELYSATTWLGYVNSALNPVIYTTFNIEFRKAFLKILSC
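Cells plated overnight at 1500 cells/well, then exposed to library compounds with dopamine controls for 90 minutes at 37 degrees C. DiscoveRx reagent added for 30–60 minutes at room temperature; luminescence read, quantitative HTS format.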
D1 ag: Allosteric Agonists of the Human D1 Dopamine Receptor: qHTS; D(1A) dopamine receptor (Homo sapiens), P21728; HEK293 T-REx D1 cells, calcium flux, agonist mode; activation, % at 2 µM; hit rate 1% among 360,000; in the data active = activation above about 30%; also: 0% is about no effect
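Inducible HEK293 T-REx D1 cells, force-coupled to calcium signalling, were plated at 4000 cells/well with tetracycline and held overnight at 30 C. After no-wash calcium dye loading, compound-evoked calcium rise over 180 s flagged agonists.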
D3 ag: qHTS of D3 Dopamine Receptor Agonist: qHTS. max activation, %. D3R DiscoveRx beta-arrestin cells, luminescence, 90 min. hit rate 0.58% among 410,000; in the data active = max activation above about 30%; also: 0% is about no effect
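Agonist-mode cell screen: cells plated at 1500/well and incubated overnight at 37 °C, then exposed to library compounds for 90 min at 37 °C. Detection reagent was added for 30–60 min at room temperature, and luminescence was read.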
D1 antag: Antagonist of Human D 1 Dopamine Receptor: qHTS; AID 504652, 2011; activity change, negative = inhibition, % at 10 µM; HEK293 TREx D1 cells, calcium flux, dopamine EC80; hits give low values; hit rate 3.2% among 360,000; in the data active = activity change below about -30%; also: % is scaled to controls: 0 for no effect and ±100 for the full control effect
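Tetracycline-induced HEK293 Trex D1 cells, force-coupled to calcium, dye-loaded; compounds added and read 180 s, then EC80 dopamine added and calcium flux tracked kinetically another 180 s.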
* marks the source's active call; other numbers are inactive results; ? = inconclusive; / = no result shown. An excerpt weighted towards active compounds, which were near 6% of everything screened.

SMILES | BCR signal inh | D1 potentiator | DRD3 antagonist | D1 ag | D3 ag | D1 antag
CN1CCN(C(=O)c2ccc3c(c2)N(Cc2ccc(Cl)cc2)C(=O)c2ccccc2S3(=O)=O)CC1 | / | -1.9 | / | -0.1 | -13.7 | -1.4
COc1cccc(C(=O)Nn2cnnc2)c1 | 19.6% | -7.2 | 0.9 | 1.7 | 30.5* | -6.6
CC(=O)c1cc(C#N)c(NCc2ccccc2)nc1C | ? | -4.5 | 9.1 | 12.4 | 1.9 | -9.9
COC(=O)c1c(SCC(=O)Nc2cc(C)cc(C)c2)[nH]c2ccccc2c1=O | / | 1.7 | / | 4.5 | -0.7 | 12.6
CCN(CC)c1ccc(NC(=O)CN(C)S(=O)(=O)c2cccc3nsnc23)c(C)c1 | / | -0.7 | / | 0.5 | 3.9 | 2.5
CN(C)C(CNC(=S)Nc1cccc(Cl)c1)c1ccccc1 (stereo unspecified) | 2.8% | -4.4 | -69.9* | 15.9 | -32.9 | -0.1
Cc1cc(/C=N/NC(=O)c2ccc(O)cc2)c(C)n1C1CC1 | ? | -3.0 | -54.0* | 0.9 | -3.4 | 5.9
O=C1C2CC=CCC2C(=O)N1c1ccc(N2CCN(c3ccccn3)CC2)c([N+](=O)[O-])c1 (stereo unspecified) | 11.5% | -3.6 | -18.3 | 13.5 | 14.7 | -36.1*
COc1cc(OC)c(NC(=O)Cn2c(=O)oc3cc(S(=O)(=O)N4CCCC4)ccc32)cc1Cl | 0.2% | 1.0 | / | 1.4 | -12.0 | -0.8
Cc1nn(Cc2ccccc2)c(C)c1NC(=O)c1cc(-c2ccco2)on1 | -3.3% | -4.5 | 12.7 | 0.9 | 12.1 | -18.8
Cc1ccc(C2NC(=O)c3c(sc4c3CCN(C)C4)N2)s1 (stereo unspecified) | 4.0% | 4.7 | -55.4* | 21.2 | -25.2 | 4.9
Cc1ccc(C)c(NC(=O)CSc2ccc3nc(-c4ccccc4)cn3n2)c1 | / | -1.9 | / | 1.1 | -1.3 | -1.4
Cc1cn2c(=O)cc(COC(=O)c3ccc(NC(=O)C(C)Oc4ccccc4)cc3)nc2s1 (stereo unspecified) | / | 0.8 | / | 14.1 | -4.9 | -3.9
CC(NC(=O)CCNC(=O)c1ccccc1Cl)c1ccc(-n2ccnc2)cc1 (stereo unspecified) | 2.1% | -2.1 | -59.4* | 2.4 | 0.0 | 9.7
Cc1cccc(NC(=O)NCCOCCn2c(=O)oc3ccccc32)c1C | / | 1.0 | / | 1.4 | -3.4 | -13.1
COC(=O)c1ccc(Nc2ncnc3c2cnn3-c2cccc(C)c2)cc1 | 2.5% | -11.8 | 0.0 | 0.9 | 1.9 | -37.9*
COc1ccc(-c2cc3ccc(O)c(CN4CCOCC4)c3oc2=O)cc1OC | / | -1.2 | / | 7.5 | 4.8 | 3.7
N#Cc1ccccc1OCC(=O)Nc1ccc2c(c1)OCO2 | / | / | 2.2 | / | 1.7 | /
COc1ccc(NC(=O)C(Cl)=C(Cl)Cl)cn1 | ? | -4.7 | 6.2 | 1.3 | 6.6 | -9.9
Cc1ccc(-c2cc(C(=O)O)c3ccccc3n2)s1 | 2.2% | -5.9 | -13.9 | 0.7 | -4.6 | -45.8*
Cc1cnc(C(=O)OCC(=O)c2ccc(F)cc2)cn1 | -8.6% | 0.9 | 7.8 | 2.4 | 2.5 | -9.6
COc1cc(OC)c(NC(=O)c2c(C)nn(-c3ccc(C)cc3)c2-n2cccc2)cc1Cl | / | -1.3 | / | 0.8 | -5.8 | 20.9
O=C(CSc1nccc(=O)[nH]1)Nc1ccc(Oc2ccccc2)cc1 | -1.5% | -9.6 | 7.2 | 2.2 | 4.5 | -57.0*
O=C(Cc1ccccc1)Nc1ccc(N2CCCC2)cc1 | 0.7% | -3.1 | 19.3 | -0.1 | 8.0 | 12.5
CCCc1cc(=O)[nH]c(Nc2cc(OC)ccc2OC)n1 | -2.6% | -6.7 | -52.0* | 0.0 | -22.6 | -11.1
CCc1ccc(Nc2cc(C)nc3nc(Cc4ccc(Cl)cc4)nn23)cc1 | / | -0.3 | / | 4.0 | -0.8 | 6.0
